The record followed here is the supplement of paper PMC5736601.

± gives the uncertainty stated by the source.

In this experiment the test system is human primary fetal neurons. Put plainly: surviving MAP-2+ neurons after FeSO4 challenge with drug pre-treatment, relative to untreated control (% of untreated control); higher = more neuroprotection against iron toxicity. To be noted: 10 µM; FeSO4 concentration 25-50 µM; 24 h. The method, then:
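Human fetal primary neurons (96-well, AIM-V serum-free medium) were pre-treated for 1 h with each NINDS Custom Collection II drug at 10 µM, then challenged with FeSO4 (25 or 50 µM). After 24 h they were fixed, stained with anti-MAP-2 and counted by automated imaging (ImageXpress/MetaXpress). MAP-2+ neuron counts were normalised to untreated control wells (100%); values are the mean of 1-4 independent experiments, each in quadruplicate.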
As for `Cc1ccc(O)cc1.Cc1cccc(O)c1.Cc1ccccc1O`, the “surviving MAP-2+ neurons” value is 6.04 ± 1.1.

Regarding `CN(C)CCOC(c1ccccc1)c1ccccc1.Cn1c(=O)c2[nH]c(Cl)nc2n(C)c1=O`, the “surviving MAP-2+ neurons” value stood at 36.5 ± 5.3.
